Results reported in PubChem BioAssay.
Values joined by “and” are separate entries in the source; they are usually repeats but may differ in a detail not shown here. Identical values can stand only once. Results filed as inconclusive are left out. For part of these data: Results with a measured potency or affinity are listed apart. Active and inactive are the calls of the source. Unless noted, no rule for the calls is given here.

Key:
[1] = target: 6-phosphogluconate dehydrogenase, decarboxylating (Homo sapiens) (UniProt P52209); assay: inhibition of human phosphogluconate dehydrogenase – biochemical, recombinant enzyme, NADPH absorbance, primary screen (AID 1159550;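 active = at least 20% inhibition of 6-phosphogluconate dehydrogenase activity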); details: recombinant 6PGD, NADPH absorbance 341 nm; at 10 µM; stronger effect = higher value
Sequence of 6-phosphogluconate dehydrogenase, decarboxylating (Homo sapiens) (P52209 whole entry, looked up): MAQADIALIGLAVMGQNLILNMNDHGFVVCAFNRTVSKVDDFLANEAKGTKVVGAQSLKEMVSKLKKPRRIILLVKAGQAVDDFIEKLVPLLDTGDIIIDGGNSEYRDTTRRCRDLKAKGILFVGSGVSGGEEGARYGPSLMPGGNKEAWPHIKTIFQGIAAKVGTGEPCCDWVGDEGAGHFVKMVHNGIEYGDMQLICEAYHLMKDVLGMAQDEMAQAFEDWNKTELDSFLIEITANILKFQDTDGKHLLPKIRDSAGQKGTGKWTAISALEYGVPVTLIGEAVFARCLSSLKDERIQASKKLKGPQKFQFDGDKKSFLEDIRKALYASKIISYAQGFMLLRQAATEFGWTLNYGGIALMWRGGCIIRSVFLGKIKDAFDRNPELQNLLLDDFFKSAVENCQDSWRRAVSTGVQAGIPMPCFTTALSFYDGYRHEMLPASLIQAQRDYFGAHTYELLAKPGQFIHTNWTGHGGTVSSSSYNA

[2] = test system: Aerobactin synthetase IucA (Klebsiella pneumoniae hvKP1); assay: IucA enzyme inhibition, primary screen, biochemical, Spectrum library (AID 1346200); details: malachite green pyrophosphate, A620, at 8 µM, stronger effect = lower value;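 also: 100% = wells without compound and 0% = wells lacking enzyme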
[3] = target: Mitogen-activated protein kinase 7 (Homo sapiens) (UniProt Q13164); assay: Gal4-ERK5 driven luciferase induction – cell-based, HTS, primary screen (AID 1508626;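 active = luciferase signal above three times the same-plate solvent-only control wells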;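 also: luciferase driven by Gal4-ERK5 fusion binding five Gal4 sites before minimal TATA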); details: HeLa Gal4-ERK5 transactivation, 18 h, at 5 µM, stronger effect = higher value
Sequence of Mitogen-activated protein kinase 7 (Homo sapiens) (Q13164 whole entry, looked up, the tested form may be a part): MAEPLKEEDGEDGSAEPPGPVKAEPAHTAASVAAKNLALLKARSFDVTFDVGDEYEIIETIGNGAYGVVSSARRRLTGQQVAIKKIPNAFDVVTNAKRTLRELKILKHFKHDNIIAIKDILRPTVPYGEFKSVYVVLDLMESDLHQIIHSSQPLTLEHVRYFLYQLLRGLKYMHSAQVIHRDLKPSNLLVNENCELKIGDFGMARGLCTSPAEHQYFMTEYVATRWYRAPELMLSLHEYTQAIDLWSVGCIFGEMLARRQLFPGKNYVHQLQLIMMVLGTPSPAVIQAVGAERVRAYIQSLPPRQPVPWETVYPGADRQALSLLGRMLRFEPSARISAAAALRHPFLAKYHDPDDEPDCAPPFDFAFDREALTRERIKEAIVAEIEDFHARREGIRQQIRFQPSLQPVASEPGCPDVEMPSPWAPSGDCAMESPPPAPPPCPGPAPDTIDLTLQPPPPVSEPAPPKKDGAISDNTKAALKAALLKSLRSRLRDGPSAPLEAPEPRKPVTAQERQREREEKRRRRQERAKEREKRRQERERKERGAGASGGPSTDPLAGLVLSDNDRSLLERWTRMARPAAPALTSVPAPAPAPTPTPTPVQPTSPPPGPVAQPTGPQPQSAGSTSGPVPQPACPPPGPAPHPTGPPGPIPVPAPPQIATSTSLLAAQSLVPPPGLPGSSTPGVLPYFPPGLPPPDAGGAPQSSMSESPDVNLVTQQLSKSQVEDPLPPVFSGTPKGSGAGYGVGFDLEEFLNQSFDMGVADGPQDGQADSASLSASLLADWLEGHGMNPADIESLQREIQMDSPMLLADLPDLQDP

[4] = blockers of MitoPT in mitochondria (AID 1580); details: isolated mitochondria, permeability transition inhibition
[5] = blockers of polyQ-driven CASP3 activation – cell-based (AID 1583); details: polyglutamine-induced caspase-3 activation, cell assay; stronger effect = higher value;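 tested at 10 µM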
[6] = blockers of biotin-polyQ monomer incorporation into aggregates – biochemical, solid-phase synthetic aggregates, QA3 (AID 1585); details: polyQ aggregate elongation; EC50: measured here: elongation inhibition potency; inhibition: at 100 µM, stronger effect = higher value
[7] = turbidity assay for polyglutamine aggregation inhibitors, qthio, 25 µM (AID 1588); details: at 25 µM, stronger effect = lower value
[8] = yeast 75Q aggregation reduction – 75Q-TubU reporter (AID 1593); details: Yeast 75Q polyglutamine aggregation reporter
[9] = restoration of touch response, mutant HTT neurons – whole organism, C. elegans mechanosensory neurons, N-terminal huntingtin (AID 1599); details: C. elegans polyQ-huntingtin mechanosensory neurons, stronger effect = higher value
[10] = blockers of cytochrome c efflux from mitochondria – biochemical, purified mitochondria (AID 1603); details: stronger effect = lower value;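 also: mouse liver mitochondria challenged with calcium chloride; signal normalized to the plate average as 100%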
[11] = polyglutamine aggregate formation blockers (AID 1604); details: polyglutamine-induced protein aggregation inhibition assay; stronger effect = higher value; tested at 2.5 µM
[12] = glutamate transport activators, MN-1 cells, MN-1 cell line (AID 1612); details: MN-1 motor neuron cells, stronger effect = higher value;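 also: tested at 1 µM final; 0% = mean of DMSO vehicle wells on each plate; positive means more glutamate uptake than control and negative means less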
[13] = 75Q-TubH aggregate inhibition, S. cerevisiae, yeast (AID 1616); details: S. cerevisiae 75Q-TubH polyglutamine aggregation suppression; stronger effect = higher value
[14] = compounds altering viability of human ES cells (AID 493140); details: human embryonic stem cell survival screen; stronger effect = higher value;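 also: cells exposed to compounds for four days before counting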
[15] = P. berghei load reduction in hepatocytes – cell-based, HepG2, luciferase luminescence, HepG2 viability, primary screen (AID 624349; in the data active = parasite load remaining mostly below about 12%, no sharp cut-off; inactive = mostly above about 10%;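 also: 100% = mean of DMSO negative control wells on the same plate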); details: P. berghei liver stage in HepG2, luciferase luminescence, concentration not given here; parasite load remaining: stronger effect = lower value; viability: measured here: HepG2 viability without parasites
[16] = viability loss with induced miR-34 in A549 – imaging, A549 dox-inducible miR-34, nuclei and caspase counts, primary screen (AID 1347080;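 active = compounds whose cell count with miR-34 switched on is under 0.7 times the count with it off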); details: A549 miR-34 inducible, Hoechst nuclei count, 48 h
[17] = target: NAD(+) hydrolase SARM1 (Homo sapiens) (UniProt Q6SZW1); assay: blocking NAD cleavage by SARM1 SAM-TIR – cell lysate, NAD-Glo luminescence (AID 1508614;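 active = compound whose remaining NAD level is above about 45 nM, limit read from the data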;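 also: higher remaining NAD means stronger inhibition of SARM1 NADase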); details: SAM-TIR HEK293T lysate NADase, at 1 µM, stronger effect = higher value
Sequence of NAD(+) hydrolase SARM1 (Homo sapiens) (Q6SZW1 whole entry, looked up): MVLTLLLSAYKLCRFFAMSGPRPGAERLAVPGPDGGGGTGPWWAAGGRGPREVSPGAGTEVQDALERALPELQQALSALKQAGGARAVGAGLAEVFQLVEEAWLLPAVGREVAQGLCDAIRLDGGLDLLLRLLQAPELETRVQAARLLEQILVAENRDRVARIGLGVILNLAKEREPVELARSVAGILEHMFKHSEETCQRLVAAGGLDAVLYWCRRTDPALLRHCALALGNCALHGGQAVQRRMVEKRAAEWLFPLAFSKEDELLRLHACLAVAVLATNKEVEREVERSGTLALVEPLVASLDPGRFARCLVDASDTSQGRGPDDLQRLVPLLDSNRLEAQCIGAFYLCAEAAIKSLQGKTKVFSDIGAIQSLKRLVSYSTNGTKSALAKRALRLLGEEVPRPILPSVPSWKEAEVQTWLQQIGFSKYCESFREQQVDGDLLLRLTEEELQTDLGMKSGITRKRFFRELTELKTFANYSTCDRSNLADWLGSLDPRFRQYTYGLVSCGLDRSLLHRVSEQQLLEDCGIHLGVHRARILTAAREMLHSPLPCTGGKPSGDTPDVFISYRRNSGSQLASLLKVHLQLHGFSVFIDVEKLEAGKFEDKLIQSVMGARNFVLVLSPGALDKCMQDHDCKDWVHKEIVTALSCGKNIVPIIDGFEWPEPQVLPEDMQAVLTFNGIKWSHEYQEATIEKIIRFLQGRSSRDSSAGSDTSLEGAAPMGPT

[18] = measured here: relative caspase fold change +Dox/-Dox
[19] = measured here: total cells with miR-34 induction, stronger effect = lower value
[20] = measured here: total cells without miR-34 induction

## CCC(C)C(=O)O[C@@H]1C[C@@]2(C)[C@H](c3ccoc3)OC(=O)CC23OC2(C)O[C@]14[C@]1(C)[C@@H](CC(=O)OC)C5(C)CC1(O)[C@](O)(C5OC(=O)C1(C)OC1C)[C@@H](OC(C)=O)[C@]34O2 (stereo partly drawn)
[1]
  inhibition: -16.5% (inactive)
[2]
  activity remaining: 103% (inactive)
[3]
  luciferase signal: 12 AU (inactive)

## O=C(O)c1ccccc1-c1c2cc(Br)c(=O)cc-2oc2[c]([Hg])c(O)c(Br)cc12
[4]
  EC50: 10 µM (active)
[5]
  inhibition: 39.1%
[6]
  EC50: 38 µM
  inhibition: 61.6% (active)
[7]
  aggregation (% of control): 41.9% (active)
[8]
  score: 0.07
[9]
  rescue above control: 0
[10]
  cytochrome c release ratio: 1.39
[11]
  inhibition of aggregation: 57.7%
[12]
  glutamate uptake change: -7.36%
[13]
  aggregation suppression score: 0.0281
[14]
  survival: 18.6 (inactive)
[15]
  parasite load remaining: 62.4% (inactive) and 40.3% (inactive)
  viability: 57.8% and 97.8%
[1]
  inhibition: 2.12% (inactive)
[2]
  activity remaining: -1.02% (active)
[16]; stronger effect = lower value
  fold change: 0.908 (inactive)
[16]; [18]
  fold change: 2.08
[16]; [19]
  cell count: 11900
[16]; [20]
  cell count: 13100
[17]
  remaining NAD: 56 nM (active)
[3]
  luciferase signal: 52 AU (inactive)

## COc1ccc(C(=O)O[C@H]2CC[C@@]3(C)[C@@H]4CC[C@H]5[C@]6(O)C[C@H](O)[C@@]7(O)[C@@H](CN8C[C@@H](C)CC[C@H]8[C@@]7(C)O)[C@]6(O)C[C@@]53O[C@]24O)cc1OC
[1]
  inhibition: 9.47% (inactive)
[16]; stronger effect = lower value
  fold change: 0.935 (inactive)
[16]; [18]
  fold change: 1.54
[16]; [19]
  cell count: 6050
[16]; [20]
  cell count: 6480

## COc1ccc([C@H]2Oc3c(I)c(OC)cc(OC)c3C[C@@H]2O)cc1OC
[1]
  inhibition: 14.5% (inactive)
[2]
  activity remaining: 103% (inactive)
[3]
  luciferase signal: 44 AU (inactive)
